Reference: PubChem BioAssay AID588727 (Southern Research Specialized Biocontainment Screening …, 2011)
Among all 350,000 compounds or so, about 450 (0.13%) were called active. No rule for the calls is given here. These entries were drawn from the full list. Entries with a potency or affinity are not part of this list. Where a SMILES comes first, the peptide text is derived from it. The star is where a group is joined. CH2Cl = ClC*

Assay: inhibitors of VEEV TC-83 cytopathic effect, confirmation, Vero cells (AID 588727)
Details: VEEV TC-83 cytopathic effect inhibition, at 20 µM
[1] = stronger effect = higher value unless noted
[2] = measured here: 10K pilot screen inhibition, stronger effect = higher value

For O=C(O)c1cccc(N/N=C/c2cc(Br)cc(Br)c2O)c1, the inhibition [1] was 0.48% (inactive).
For O=C(O)c1ccccc1NN=Cc1ccccc1, the inhibition [1] was 0.89% (inactive).
In the case of COc1ccc(CN2CCN(c3ccccc3F)CC2)cc1O, the inhibition [1] is reported as 0.89% (inactive).
For CCc1ccc(Nc2nc(N3CCOCC3)nc(N3CCOCC3)n2)cc1, the inhibition [1] was 0.26% (inactive).
For Cn1cc(Br)c(C(=O)NNC(=O)c2ccc(Cl)cc2)n1, the inhibition [1] was 0.65% (inactive).
In the case of CCCCC#Cc1cncc(C(=O)NN)c1, the inhibition [1] is reported as 1.61% (inactive).
For CC1CCN(c2ccc(C(=O)O)cc2NS(=O)(=O)c2ccc(Br)cc2)CC1, the inhibition [1] was “inactive”.
For CC(=O)Nc1cccc(Oc2ncnc3scc(-c4ccccc4)c23)c1, the inhibition [1] was 11% (inactive).
With CC(=O)Nc1cccc(Oc2ncnc3scc(-c4ccc(C)cc4)c23)c1 the inhibition [1] was 7.98% (inactive).
With CCOC(=O)N1CCN(C(=O)CCNS(=O)(=O)c2ccccc2)CC1 the inhibition [1] was 1.37% (inactive).
In the case of CCOC(=O)c1[nH]c(COC(=O)c2ccccc2NC(=O)c2ccco2)c(C(=O)OCC)c1C, the inhibition (stronger effect = higher value) is reported as 1.08% (inactive) and the inhibition [2] is reported as 3.34%.
For CCCCN(C(=O)CSc1nc(CCC)cc(=O)[nH]1)c1c(N)n(Cc2ccccc2)c(=O)[nH]c1=O, the inhibition [1] was 0.91% (inactive).
In the case of O=c1oc(C2(O)CCCCC2)cc2ccccc12, the inhibition [1] is reported as 0.11% (inactive).
For O=c1oc(C2(O)CCCCC2)cc2ccc(Br)cc12, the inhibition (stronger effect = higher value) was 0.16% (inactive) and the inhibition [2] was 1.56%.
With COc1ccc(OC)c(NC(=O)c2ccc3c(c2)OCO3)c1 the inhibition [1] was “inactive”.
For CCCc1nc2c(s1)CCc1onc(-c3cccc([N+](=O)[O-])c3)c1-2, the inhibition [1] was 0.11% (inactive).
For CN1CCN(c2ccc(NC(=O)c3ccc(-c4ccc(Br)cc4)o3)cc2)CC1, the inhibition [1] was 9.39% (inactive).
With CN1CCN(c2ccc(NC(=O)c3ccc(-c4ccc(Cl)cc4)o3)cc2)CC1 the inhibition [1] was 10.7% (inactive).
With O=C(CN(C(=O)c1csnn1)c1cccc(C(F)(F)F)c1)NCCc1ccccc1 the inhibition [1] was “inactive”.
With O=[N+]([O-])c1cccc(C2=NC(c3ccccc3)CO2)c1 (stereo not drawn) the inhibition [1] was 0.23% (inactive).
With O=[N+]([O-])c1ccc(-[n+]2c(-c3ccccc3)cc(-c3ccccc3)cc2-c2ccccc2)cc1 the inhibition [1] was 2.23% (inactive).
In the case of O=C1CCC(C(=O)N2CCN(c3ccc(F)cc3)CC2)CN1CC1CCCCC1 (stereo not drawn), the inhibition [1] is reported as 0.83% (inactive).
In the case of Cc1onc(-c2ccccc2)c1C(=O)NNC(=S)NC(=O)c1ccc(Br)cc1, the inhibition [1] is reported as 3.29% (inactive).
For Cc1onc(-c2ccccc2)c1C(=O)NC(=S)NNC(=O)c1ccc(O)cc1O, the inhibition [1] was 12.2% (inactive).
In the case of Nc1nnnn1/N=C/C(Br)=C/c1ccccc1, the inhibition [1] is reported as 12.1% (inactive).
With BrC(=C\c1ccccc1)/C=N/n1cnnc1 the inhibition [1] was 5.75% (inactive).
With Cc1ccc(-c2cc(C(F)F)n3ncc(C(=O)N4CCN(c5ccccn5)CC4)c3n2)cc1 the inhibition [1] was 8.27% (inactive).
In the case of O=C(NCc1ccccc1)c1ncn[nH]1, the inhibition [1] is reported as “inactive”.
With O=C(Nc1ccccc1Cl)C1CCCN(S(=O)(=O)c2ccc(-n3cnnn3)cc2)C1 (stereo not drawn) the inhibition [1] was 0.96% (inactive).
With COc1cccc(-c2ccc(NC(=O)C3CCCN(Cc4cnn(C)c4C)C3)cc2)c1 (stereo not drawn) the inhibition [1] was 23.7% (inactive).
In the case of COc1cccc(-c2ccc(NC(=O)C3CCCN(Cc4cnc(C)s4)C3)cc2)c1 (stereo not drawn), the inhibition [1] is reported as 2.02% (inactive).
In the case of Cn1cc(CN2CCC(C(=O)Nc3cccc(-c4cccc(F)c4)c3)CC2)cn1, the inhibition [1] is reported as 5.64% (inactive).
For COc1cccc(-c2ccc(NC(=O)C3CCCN(Cc4cnn(C(C)C)c4)C3)cc2)c1 (stereo not drawn), the inhibition [1] was 21.3% (inactive).
For Cc1ncc(CN2CCCC(C(=O)Nc3ccc(-c4ccco4)cc3)C2)n1C (stereo not drawn), the inhibition [1] was 5.05% (inactive).
With Cc1ncc(CN2CCCC(C(=O)Nc3ccc(-c4cccc(F)c4)cc3)C2)cn1 (stereo not drawn) the inhibition [1] was 5.3% (inactive).
In the case of COC(=O)C(O)(c1ccc(N(C)C(=O)c2ccc(Cl)c(Cl)c2)cc1)C(F)(F)F (stereo not drawn), the inhibition [1] is reported as 0.88% (inactive).
In the case of CCOC(=O)c1c(S(=O)(=O)N2c3ccccc3CC2C)c(C)n(C)c1C (stereo not drawn), the inhibition [1] is reported as “inactive”.
With Cc1c(NC(=O)c2ccc(Br)s2)c(=O)n(-c2ccccc2)n1C the inhibition [1] was 0.26% (inactive).
For O=C(N[C@@H](Cc1ccccc1)C(=O)CCl)OCc1ccccc1, the inhibition [1] was 8.46% (inactive).
For CC(=O)NC(CC(C)C)C(=O)NC(Cc1ccccc1)C(=O)CCl (stereo not drawn) (Ac-Leu-Phe-CH2Cl; configuration not given here), the inhibition [1] was 6.56% (inactive).
For Cc1nc(-c2ccc(Cl)cc2)sc1C1(C)CC(c2cccc(F)c2)=NO1 (stereo not drawn), the inhibition [1] was 2.59% (inactive).
With C[C@]12CCC(O)CC1CCC1C2CC[C@]2(C)C(c3cc(C(F)(F)F)n[nH]3)CCC12 (stereo partly drawn) the inhibition [1] was “inactive”.
In the case of CN(C)CCNC(=O)c1ccccc1-c1cc2ccccc2c(=O)o1, the inhibition [1] is reported as 0.53% (inactive).
For COc1cc2c(cc1NC(=O)c1cccc(F)c1)CCCC2, the inhibition [1] was 0.61% (inactive).
For COc1ccc(C(=O)Nc2cc3c(cc2OC)CCCC3)cc1Br, the inhibition [1] was 1.28% (inactive).
With CCOc1ccc(NC(=O)CN(C)C(=O)CCc2nc3ccccc3c(=O)[nH]2)cc1OCC the inhibition [1] was “inactive”.
In the case of CC1(C)Cc2cccc(OCC(=O)Nc3nccs3)c2O1, the inhibition [1] is reported as 7.27% (inactive).
For CC1(C)Cc2cccc(OCC(=O)Nc3cccnc3)c2O1, the inhibition [1] was 7.7% (inactive).
For CCCC(=O)C1C(=O)CC(CC(C)SCC)CC1=O (stereo not drawn), the inhibition [1] was 0.43% (inactive).
In the case of O=C1/C(=C/c2cccnc2)Oc2cc(OS(=O)(=O)c3ccc(F)cc3)ccc21, the inhibition [1] is reported as 0.87% (inactive).
For CCc1c(C(=O)NC2CCCCC2)[nH]c(C)c1C(C)=O, the inhibition [1] was “inactive”.
In the case of CC(=O)c1c(C)[nH]c(C(=O)NC2CCSc3ccccc32)c1C (stereo not drawn), the inhibition [1] is reported as 4.81% (inactive).
In the case of COc1ccc(N2C(=O)CC(N3CCN(c4ccc(Cl)cc4)CC3)C2=O)cc1 (stereo not drawn), the inhibition [1] is reported as 0.34% (inactive).
With Cc1cc2occ(CC(=O)Nc3nnc(C4CC4)s3)c2cc1C the inhibition [1] was 0.7% (inactive).
With CCc1nnc(NC(=O)Cc2c[nH]c3ccccc23)s1 the inhibition [1] was 0.4% (inactive).
In the case of CCC(CC)c1nnc(NC(=O)Cc2c[nH]c3ccccc23)s1, the inhibition [1] is reported as 3.52% (inactive).
In the case of O=C(Cc1coc2ccc3ccccc3c12)Nc1nccs1, the inhibition [1] is reported as 2.66% (inactive).
For CC(=O)c1cccc(N=Cc2c(O)c3ccccc3oc2=O)c1, the inhibition [1] was 8.95% (inactive).
In the case of Cc1[nH]c2ccccc2c1C(C[N+](=O)[O-])c1ccco1 (stereo not drawn), the inhibition [1] is reported as 1.43% (inactive).
In the case of COc1cc(S(=O)(=O)N2CCN(C)CC2)c(OC)cc1Cl, the inhibition [1] is reported as “inactive”.
With COCCC(=O)NC12CC3CC(CC(C3)C1)C2 the inhibition [1] was “inactive”.
With O=C(CNCCO)NC12CC3CC(CC(C3)C1)C2 the inhibition [1] was 2.6% (inactive).
In the case of Oc1ccc(N=Nc2n[nH]c(-c3ccc(Cl)cc3)n2)cc1, the inhibition [1] is reported as 1.16% (inactive).
For Oc1ccc(Cl)cc1N=Nc1ccccc1, the inhibition [1] was “inactive”.
With COc1ccccc1-c1n[nH]c(=S)o1 the inhibition [1] was 0.85% (inactive).
For COC(=O)Nc1ccc(S(=O)(=O)N2CCCc3ccccc32)cc1, the inhibition [1] was “inactive”.
In the case of CC(=O)Nc1ccc(S(=O)(=O)N2CCCc3ccccc32)cc1, the inhibition [1] is reported as “inactive”.
In the case of O=C(O)c1ccc(Sc2ccccn2)c([N+](=O)[O-])c1, the inhibition [1] is reported as 0.39% (inactive).
In the case of N/C(CS(=O)(=O)c1ccccc1)=N\OC(=O)c1ccc(F)cc1, the inhibition [1] is reported as 1.85% (inactive).
In the case of c1ccc(Oc2nc(NCc3ccco3)nc(NCc3ccco3)n2)cc1, the inhibition [1] is reported as 4.2% (inactive).
In the case of Cc1ccc(S(=O)(=O)Nc2cccc3cccnc23)cc1, the inhibition [1] is reported as 5.25% (inactive).
For Cc1ccc(NS(=O)(=O)c2cccc3cccnc23)c(Cl)c1, the inhibition [1] was 1.97% (inactive).
With O=S1(=O)N=C2CCCCCN2C(c2ccc(Cl)cc2)N1 (stereo not drawn) the inhibition [1] was 0.81% (inactive).
For CCCCN1C(Nc2ccccc2)=NC[C@@H]1C, the inhibition [1] was 0.29% (inactive).
In the case of COc1ccc(C(C(=O)NC2CCCC2)N(C(=O)c2ccco2)c2ccc(OC)c(OC)c2)cc1 (stereo not drawn), the inhibition [1] is reported as 0.66% (inactive).
In the case of CC(C)NC(=O)N(C)C[C@@H]1Oc2c(NS(=O)(=O)c3ccccc3)cccc2C(=O)N([C@@H](C)CO)C[C@@H]1C, the inhibition [1] is reported as 0.31% (inactive).
With O=c1nc(/C=C/c2ccc(O)c(O)c2)oc2ccccc12 the inhibition [1] was 1.28% (inactive).
In the case of COc1ccc(/C=C/c2nc3ccccc3c(=O)o2)cc1, the inhibition [1] is reported as 3.84% (inactive).
With O=C1NC(=O)c2cc(NC(=O)c3cccc4ccccc34)ccc21 the inhibition [1] was 2.09% (inactive).
In the case of C[C@]1(O)CCC2C3CC[C@@H]4CC(=O)CC[C@]4(C)C3CC[C@@]21C (stereo partly drawn), the inhibition [1] is reported as “inactive”.
With CC12CCC(=O)CC1CCC1C2CCC2(C)C1CCC2(O)C(=O)CO (stereo not drawn) the inhibition [1] was 10.6% (inactive).
In the case of Cn1cc(CN2CCC(O)CC2)c(-c2ccc(Oc3ccccc3)cc2)n1, the inhibition [1] is reported as 1.33% (inactive).
With Cn1cc(CN2CCC(CO)CC2)c(-c2ccc(Oc3ccccc3)cc2)n1 the inhibition [1] was 0.54% (inactive).
With COc1cccc(CN2CC(C(=O)NCCCn3ccnc3C)CCC2=O)c1 (stereo not drawn) the inhibition [1] was 0.67% (inactive).
In the case of CC(C)c1nnc(SCC(=O)N2CCc3ccccc32)n1N, the inhibition [1] is reported as “inactive”.
For C/C(=N\NC(=O)c1c(C)nc2ccccn12)c1cccc([N+](=O)[O-])c1, the inhibition [1] was 0.31% (inactive).
In the case of COc1ccc(/C=C/C(=O)c2c(C)nc3ccccn23)cc1, the inhibition [1] is reported as 5.86% (inactive).
In the case of Cc1ccc(S(=O)(=O)NNC(=O)c2sc(NS(=O)(=O)c3ccccc3)nc2C)cc1, the inhibition [1] is reported as 2.55% (inactive).
With CC(=O)c1cccc(NC(=O)CSc2nc3ccccc3c(=O)n2CCCN2CCOCC2)c1 the inhibition [1] was 8.56% (inactive).
For COc1ccc(CNC(=O)C(C)Sc2nc3ccccc3c(=O)n2CCCN2CCOCC2)cc1 (stereo not drawn), the inhibition [1] was 0.34% (inactive).
In the case of c1ccc(-c2nnnc3ccccc23)cc1, the inhibition [1] is reported as 0.46% (inactive).
For Cc1ccc2nnnc(-c3ccccc3)c2c1, the inhibition [1] was 0.17% (inactive).
With COC(c1ccccc1)c1nc2ccccc2[nH]c1=O (stereo not drawn) the inhibition [1] was 0.57% (inactive).
With O=C(CCCSc1nc2ccccc2[nH]1)Nc1ccccc1 the inhibition [1] was “inactive”.
With COc1cc(NC(=S)NC(=O)c2c(OC)cccc2OC)ccc1NC(=O)c1cccs1 the inhibition [1] was 3.81% (inactive).
For COc1cc(NC(=S)NC(=O)c2cc(C)cc(C)c2)ccc1NC(=O)c1cccs1, the inhibition [1] was 8.93% (inactive).
